Results reported in ChEMBL document CHEMBL1157539, “Thousands of chemical starting points for antimalarial lead identification” (Nature, 2010).

Legend:
Assay type in all cases: functional
Plasmodium falciparum [1] = experiment: GSK_TCMDC: Inhibition of Plasmodium falciparum 3D7 in whole red blood cells, using parasite LDH activity as an index of growth. Test compounds present at 2uM
Plasmodium falciparum [2] = experiment: GSK_TCMDC: Inhibition of Plasmodium falciparum Dd2 in whole red blood cells, using parasite LDH activity as an index of growth. Test compounds present at 2uM
HepG2 = experiment: GSK_TCMDC: Percent inhibition of human HepG2 cell line. Test compounds present at 10uM.

Cc1ccn2c(C(=O)N3CCN(c4cccc5c4nc(-c4ccoc4)n5Cc4ccccn4)CC3)c(C)nc2c1
Inhibition (Plasmodium falciparum [1]): 98% | Inhibition (Plasmodium falciparum [2]): 99% | Inhibition (HepG2): 2%

Cl.N=C1N=C(N)NCN1OCc1ccc(Cl)c(Cl)c1
Inhibition (Plasmodium falciparum [1]): 95% | Inhibition (Plasmodium falciparum [2]): 4% | Inhibition (HepG2): 14%

Cc1ccc2[nH]c(-c3cc(-c4ccc(CO)cc4)cnc3N)nc2c1.O=C(O)C(F)(F)F
Inhibition (Plasmodium falciparum [1]): 95% | Inhibition (Plasmodium falciparum [2]): 6% | Inhibition (HepG2): 52%

COc1ccc(Cl)cc1N1CCN(CCCNC(=O)c2ccc(-c3nc4cc(Cl)c(C)cc4[nH]3)c(F)c2)CC1
Inhibition (Plasmodium falciparum [1]): 99% | Inhibition (Plasmodium falciparum [2]): 91% | Inhibition (HepG2): 0%

CC(C)Cn1cc(C2CCN(CCN3CCC(CNC(=O)c4ccc(NC(=O)c5cc(Cl)cc(Cl)c5)cc4)CC3)CC2)c2ccccc21
Inhibition (Plasmodium falciparum [1]): 91% | Inhibition (Plasmodium falciparum [2]): 96% | Inhibition (HepG2): 53%

CS(=O)(=O)NCCCNCc1cccc(-c2csc(-c3nc4ccccc4[nH]3)c2)c1.O=C(O)C(F)(F)F
Inhibition (Plasmodium falciparum [1]): 95% | Inhibition (Plasmodium falciparum [2]): 9% | Inhibition (HepG2): 23%

CCCNC[C@@H](O)[C@H](Cc1ccccc1)NC(=O)c1cc(NCC)cc(N2CCCCS2(=O)=O)c1.Cl
Inhibition (Plasmodium falciparum [1]): 97% | Inhibition (Plasmodium falciparum [2]): 74% | Inhibition (HepG2): 0%

O=C(Nc1cccc(-c2cccc(CN3CCCC3)c2)c1)c1ccc(Cl)cc1.O=C(O)C(F)(F)F
Inhibition (Plasmodium falciparum [1]): 93% | Inhibition (Plasmodium falciparum [2]): 32% | Inhibition (HepG2): 50%

Cc1ccccc1OCC(O)CN1CCC(C2CCN(CC(O)COc3ccccc3C)CC2)CC1 (stereo not drawn)
Inhibition (Plasmodium falciparum [1]): 100% | Inhibition (Plasmodium falciparum [2]): 51% | Inhibition (HepG2): 12%

Cc1cc(OCCCN2CCC(NS(=O)(=O)c3cccc(Br)c3)C2)c2ccccc2n1 (stereo not drawn)
Inhibition (Plasmodium falciparum [1]): 86% | Inhibition (Plasmodium falciparum [2]): 40% | Inhibition (HepG2): 13%

CN(C)Cc1ccc(-c2ccc(NC(=O)c3ccc4c(=O)n(Cc5ccccc5)cnc4c3)cc2)cc1
Inhibition (Plasmodium falciparum [1]): 100% | Inhibition (Plasmodium falciparum [2]): 39% | Inhibition (HepG2): 94%

O=c1cc(NCCCNCc2cccc(OC(F)(F)F)c2)[nH]c2ccccc12
Inhibition (Plasmodium falciparum [1]): 97% | Inhibition (Plasmodium falciparum [2]): 72% | Inhibition (HepG2): 0%

CC[C@H](C)CNC(=O)c1cccc(-c2ccc(CN3CCC(N4CCCC4)CC3)cc2)n1.O=C(O)C(F)(F)F
Inhibition (Plasmodium falciparum [1]): 100% | Inhibition (Plasmodium falciparum [2]): 82% | Inhibition (HepG2): 41%

COc1ccc2nccc(CCN3CC(O)C(CNCc4ccc5c(n4)NC(=O)CS5)C3)c2n1.Cl (stereo not drawn)
Inhibition (Plasmodium falciparum [1]): 86% | Inhibition (Plasmodium falciparum [2]): 26% | Inhibition (HepG2): 4%

CCC(C)(CC)C(=O)n1ncc2c3c(N)nc(N)nc3ccc21
Inhibition (Plasmodium falciparum [1]): 94% | Inhibition (Plasmodium falciparum [2]): 6% | Inhibition (HepG2): 73%

COc1ccc2nccc([C@@H](O)CN3CCC(NC(=O)c4ccc(OC)c(N)c4)CC3)c2c1.CS(=O)(=O)O
Inhibition (Plasmodium falciparum [1]): 93% | Inhibition (Plasmodium falciparum [2]): 0% | Inhibition (HepG2): 9%

Cc1ccc(C(=O)Cn2nc(-c3ccc(C)c(S(=O)(=O)N4CCCC4)c3)ccc2=O)cc1
Inhibition (Plasmodium falciparum [1]): 94% | Inhibition (Plasmodium falciparum [2]): 70% | Inhibition (HepG2): 0%

CCOC(=O)C(C(C)=O)C(c1ccccc1)C(C(C)=O)C(=O)OCC (stereo not drawn)
Inhibition (Plasmodium falciparum [1]): 95% | Inhibition (Plasmodium falciparum [2]): 14% | Inhibition (HepG2): 6%

CCCCCCN1CCCN(Cc2ccc(C(=O)Nc3ccc(F)c(F)c3)cc2)CC1.O=C(O)C(F)(F)F
Inhibition (Plasmodium falciparum [1]): 84% | Inhibition (Plasmodium falciparum [2]): 48% | Inhibition (HepG2): 50%

O=C(c1ccco1)N1CCN(c2nc(-c3ccc(Cl)cc3)nc3ccccc23)CC1
Inhibition (Plasmodium falciparum [1]): 96% | Inhibition (Plasmodium falciparum [2]): 91% | Inhibition (HepG2): 13%

CN(C)CCOc1ccc(-c2cc(-c3ccnc(N)n3)c(-c3ccc(Cl)c(O)c3)o2)cc1
Inhibition (Plasmodium falciparum [1]): 100% | Inhibition (Plasmodium falciparum [2]): 91% | Inhibition (HepG2): 14%

CCCCCNc1ccnc2cc(Cl)ccc12
Inhibition (Plasmodium falciparum [1]): 97% | Inhibition (Plasmodium falciparum [2]): 99% | Inhibition (HepG2): 12%

Fc1ccc(NC(S)=NN=Cc2ccccn2)cc1
Inhibition (Plasmodium falciparum [1]): 95% | Inhibition (Plasmodium falciparum [2]): 67% | Inhibition (HepG2): 56%

Cc1cc2nc(-c3cccc(C(=O)NC4CCN(Cc5ccccc5)CC4)c3)[nH]c2cc1C
Inhibition (Plasmodium falciparum [1]): 100% | Inhibition (Plasmodium falciparum [2]): 13% | Inhibition (HepG2): 32%

Cc1cc(F)ccc1-c1nc(NCCCNCCc2ccccc2)nc2c1ccc(=O)n2-c1c(F)cccc1F.O=C(O)C(F)(F)F
Inhibition (Plasmodium falciparum [1]): 100% | Inhibition (Plasmodium falciparum [2]): 100% | Inhibition (HepG2): 36%

COc1cc(C2CCCCC2)c(OC)cc1CC1c2cc(O)c(Cl)cc2CCN1C.Cl (stereo not drawn)
Inhibition (Plasmodium falciparum [1]): 100% | Inhibition (Plasmodium falciparum [2]): 100% | Inhibition (HepG2): 12%

COc1c(C2=CCN(CCCCNC(=O)c3ccc(-c4ccc(C#N)cc4)cc3)CC2)ccc2c1CCCC2
Inhibition (Plasmodium falciparum [1]): 94% | Inhibition (Plasmodium falciparum [2]): 82% | Inhibition (HepG2): 44%

CC(C)c1ccc(CN2CCC(NC(=O)c3ccc(-c4ccccc4F)s3)CC2)cc1.O=C(O)C(F)(F)F
Inhibition (Plasmodium falciparum [1]): 81% | Inhibition (Plasmodium falciparum [2]): 13% | Inhibition (HepG2): 46%

COc1cc(NC(=O)/C=C/c2cccc3ccoc23)ccc1OCCN(C(C)C)C(C)C.Cl
Inhibition (Plasmodium falciparum [1]): 90% | Inhibition (Plasmodium falciparum [2]): 5% | Inhibition (HepG2): 22%

CC(C)c1ccc(N(CC(=O)N/N=C/c2ccc(C(F)(F)F)cc2)S(=O)(=O)c2ccc(C(F)(F)F)cc2)cc1
Inhibition (Plasmodium falciparum [1]): 91% | Inhibition (Plasmodium falciparum [2]): 44% | Inhibition (HepG2): 2%

CCNc1cc(C(=O)N[C@@H](Cc2ccccc2)[C@H](O)CNC2(CC)CCCCC2)cc(N2CCCCS2(=O)=O)c1.Cl
Inhibition (Plasmodium falciparum [1]): 98% | Inhibition (Plasmodium falciparum [2]): 98% | Inhibition (HepG2): 3%

COC(=O)C(C)(C)Cc1c(SC(C)(C)C)c2cc(C(C)C)ccc2n1Cc1ccc(Cl)cc1
Inhibition (Plasmodium falciparum [1]): 96% | Inhibition (Plasmodium falciparum [2]): 96% | Inhibition (HepG2): 0%

O=C(NCCCN1CCOCC1)c1ccc(-c2cccc(NC(=O)c3ccc(Cl)c(Cl)c3)c2)cc1
Inhibition (Plasmodium falciparum [1]): 100% | Inhibition (Plasmodium falciparum [2]): 68% | Inhibition (HepG2): 3%

COc1ccc(N2C(=O)c3c(c4ccccc4n3C)C2c2ccccc2O)cc1 (stereo not drawn)
Inhibition (Plasmodium falciparum [1]): 96% | Inhibition (Plasmodium falciparum [2]): 91% | Inhibition (HepG2): 32%

O=C(Cc1c[nH]cn1)Nc1ccc(-c2ccc(-c3nc4cc(F)ccc4[nH]3)cc2)cc1
Inhibition (Plasmodium falciparum [1]): 100% | Inhibition (Plasmodium falciparum [2]): 91% | Inhibition (HepG2): 39%

COc1ccccc1-c1csc(C(=O)NCC2CCN(Cc3ccc(C(C)C)cc3)C2)c1.O=C(O)C(F)(F)F (stereo not drawn)
Inhibition (Plasmodium falciparum [1]): 81% | Inhibition (Plasmodium falciparum [2]): 6% | Inhibition (HepG2): 24%

Nc1nccc2ccc(-c3cccc(O)c3)cc12
Inhibition (Plasmodium falciparum [1]): 95% | Inhibition (Plasmodium falciparum [2]): 71% | Inhibition (HepG2): 43%

COc1ccc(-c2cnc3[nH]cc(-c4ccncc4)c3c2)cc1OC
Inhibition (Plasmodium falciparum [1]): 98% | Inhibition (Plasmodium falciparum [2]): 97% | Inhibition (HepG2): 52%

CC(C)c1sc(-c2ccc(C(C)(C)C)cc2)nc1C(=O)NCCCN1CCCC1=O
Inhibition (Plasmodium falciparum [1]): 96% | Inhibition (Plasmodium falciparum [2]): 92% | Inhibition (HepG2): 0%

O=C(Nc1cc(C(F)(F)F)cc(C(F)(F)F)c1)N1CCC(CCN2CCC(c3c[nH]c4ccccc34)CC2)CC1
Inhibition (Plasmodium falciparum [1]): 91% | Inhibition (Plasmodium falciparum [2]): 16% | Inhibition (HepG2): 17%

Nc1nc(N)c2c3c(cnc2n1)CCCC3
Inhibition (Plasmodium falciparum [1]): 95% | Inhibition (Plasmodium falciparum [2]): 0% | Inhibition (HepG2): 61%

O=C(Nc1ccc(Cl)cc1)Nc1ccc(-c2csc(-c3nc4ccccc4[nH]3)c2)cc1
Inhibition (Plasmodium falciparum [1]): 90% | Inhibition (Plasmodium falciparum [2]): 40% | Inhibition (HepG2): 59%

CCN(CC)CCCNC(=O)/C(=C/C=C/c1cc2cc(Cl)c(Cl)cc2[nH]1)OC.Cl
Inhibition (Plasmodium falciparum [1]): 84% | Inhibition (Plasmodium falciparum [2]): 21% | Inhibition (HepG2): 38%

CC(NCC(O)Cn1c2ccccc2c2ccccc21)c1ccccc1.O=C(O)c1ccccc1 (stereo not drawn)
Inhibition (Plasmodium falciparum [1]): 96% | Inhibition (Plasmodium falciparum [2]): 85% | Inhibition (HepG2): 37%

C=CCn1c(=N)n(CC(O)c2ccc(Cl)c(Cl)c2)c2ccccc21.Cl (stereo not drawn)
Inhibition (Plasmodium falciparum [1]): 91% | Inhibition (Plasmodium falciparum [2]): 80% | Inhibition (HepG2): 15%

CC[C@H](C)CNCc1ccc(OCc2cccc(COc3ccc(CNC[C@@H](C)CC)cc3I)c2)c(I)c1.Cl
Inhibition (Plasmodium falciparum [1]): 99% | Inhibition (Plasmodium falciparum [2]): 60% | Inhibition (HepG2): 99%

Br.COc1cc(CCCON2C(=N)N=C(N)NC2(C)C)cc(OC)c1OC
Inhibition (Plasmodium falciparum [1]): 98% | Inhibition (Plasmodium falciparum [2]): 94% | Inhibition (HepG2): 68%

Cc1ccc(Nc2ccnc3ccc(C(F)(F)F)cc23)cc1O.O=C(O)C(F)(F)F
Inhibition (Plasmodium falciparum [1]): 100% | Inhibition (Plasmodium falciparum [2]): 69% | Inhibition (HepG2): 23%

COc1cc(CN/C(=N/c2ccc(-c3ccccc3)cc2)Nc2ccc(C#N)cc2O)cc(OC)c1
Inhibition (Plasmodium falciparum [1]): 95% | Inhibition (Plasmodium falciparum [2]): 64% | Inhibition (HepG2): 0%

Nc1ncc(-c2ccc(Cl)c(Cl)c2)c(N)n1
Inhibition (Plasmodium falciparum [1]): 94% | Inhibition (Plasmodium falciparum [2]): 0% | Inhibition (HepG2): 65%

O=C(O)C(F)(F)F.O=C1OC2(CN1CC1CCN(Cc3ccc(-n4ccnc4)cc3)C1)c1ccccc1-c1ccccc12 (stereo not drawn)
Inhibition (Plasmodium falciparum [1]): 96% | Inhibition (Plasmodium falciparum [2]): 0% | Inhibition (HepG2): 25%

Cc1cccc2nc(-c3ccc(-c4cccc(NC(=O)c5cnn6cccnc56)c4)cc3)[nH]c12
Inhibition (Plasmodium falciparum [1]): 91% | Inhibition (Plasmodium falciparum [2]): 29% | Inhibition (HepG2): 100%

CN(C)CCOc1ccc(NC(=O)Nc2ccnc3c(Br)cccc23)cc1Cl
Inhibition (Plasmodium falciparum [1]): 97% | Inhibition (Plasmodium falciparum [2]): 25% | Inhibition (HepG2): 10%

CCCC1(NC[C@@H](O)[C@H](Cc2ccccc2)NC(=O)c2cc(NCC)cc(N3CCCCS3(=O)=O)c2)CCCC1.Cl
Inhibition (Plasmodium falciparum [1]): 100% | Inhibition (Plasmodium falciparum [2]): 97% | Inhibition (HepG2): 0%

CC(C)(C(=O)NCCC1CCN(CCCCCNC(=O)/C=C/c2ccc(Cl)c(Cl)c2)CC1)c1ccc(Cl)cc1
Inhibition (Plasmodium falciparum [1]): 89% | Inhibition (Plasmodium falciparum [2]): 33% | Inhibition (HepG2): 92%

CN(C)c1nc2cc(-n3cnc4cc(-c5ccc(Cl)cc5)sc4c3=O)ccc2n1CCCN1CCCCC1.O=C(O)C(F)(F)F
Inhibition (Plasmodium falciparum [1]): 97% | Inhibition (Plasmodium falciparum [2]): 23% | Inhibition (HepG2): 55%

Fc1cccc(Nc2nc(NCc3ccc(Cl)c(Cl)c3)nc(Nc3cccc(F)c3)n2)c1
Inhibition (Plasmodium falciparum [1]): 99% | Inhibition (Plasmodium falciparum [2]): 7% | Inhibition (HepG2): 0%

CN1CCN(CCCN(Cc2csc(-c3ccc(CNCc4ccccc4)cc3)n2)C(=O)Nc2cccc(Cl)c2)CC1.O=C(O)C(F)(F)F
Inhibition (Plasmodium falciparum [1]): 100% | Inhibition (Plasmodium falciparum [2]): 67% | Inhibition (HepG2): 32%

O=C(O)C(F)(F)F.c1ccc(-c2ccc(CNCc3ccc(-c4cccc(-c5nc6ccccc6[nH]5)c4)cc3)s2)nc1
Inhibition (Plasmodium falciparum [1]): 98% | Inhibition (Plasmodium falciparum [2]): 80% | Inhibition (HepG2): 48%

Cc1cc(NCCC(=O)Nc2ccccc2)nc(NCCOc2ccccc2)n1.O=C(O)C(F)(F)F
Inhibition (Plasmodium falciparum [1]): 100% | Inhibition (Plasmodium falciparum [2]): 9% | Inhibition (HepG2): 5%

CCOc1cc(O)c(-c2nc(N)ncc2-c2ccc3c(c2)OCCO3)cc1CC
Inhibition (Plasmodium falciparum [1]): 99% | Inhibition (Plasmodium falciparum [2]): 68% | Inhibition (HepG2): 0%
